Here are results for 40 molecules from PubChem BioAssay (NCATS).

The structures appear in SMILES notation. Active and inactive are the calls of the source. No rule for the calls is given here.
Potency is read from the fitted curve at half-maximal effect.

The test system of the test is HIV-1 nucleocapsid protein NCp7 (binding to TG oligonucleotide). As to the kind of experiment: HIV Nucleocapsid (AID 346).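 Also: potency is for inhibitors that block NC binding and lower polarization.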 The settings on record: HIV-1 NC / fluorescein-TGTGTGTG probe, fluorescence polarization. The method in brief: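 Fluorescence polarization binding of 100 nM HIV-1 NC to 10 nM fluorescein-labelled TG4xF oligonucleotide. Buffer was Hepes pH 7.5 with 250mM NaCl, 1uM ZnCl2, TCEP and 2-mercaptoethanol. Compounds were incubated 1 hr at room temperature before the read.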
In the case of `O=C(Nc1ccccc1)N1CC[C@@]2(CCCN(C(=O)c3cc(C(F)(F)F)cc(C(F)(F)F)c3)C2)C1`, the Potency was > 20 µM (inactive).
With `Cc1cccc(CNc2nc(-c3ccc(C(=O)N(C)C)cc3)nc3ccccc23)c1` the figure was > 20 µM (inactive).
`COc1ccccc1CNc1ccnc(-c2ccccc2CN(C)C)n1`: the Potency was > 20 µM (inactive).
In the case of `Cn1cccc1C(=O)N1CCC2(CCCN(C(=O)Nc3cccc(C#N)c3)C2)CC1`, the Potency is > 20 µM (inactive).
On to `N#CCCn1c(=O)c(-c2cccc(C#N)c2)nc2cnc(Oc3ccccc3)nc21`, for which the Potency was > 20 µM (inactive).
On to `COc1cccc(-c2cncnc2Nc2ccccc2)c1`, for which the Potency was > 20 µM (inactive).
With `O=C(c1ccco1)N1CCC[C@@]2(CCN(c3ccccc3)C2)C1` the figure was > 20 µM (inactive); with `COc1ccc(-c2nc3cnc(OC)nc3n(-c3ccc(OC)cc3)c2=O)cc1`, > 20 µM (inactive); with `O=C(c1cccc(F)c1)N1CCC2(CC1)CCN(c1ncccn1)CC2`, > 20 µM (inactive).
With `N#Cc1ccc(CN2CCC3(CC2)CCN(C(=O)c2cnccn2)CC3)cc1`, the Potency was > 20 µM (inactive).
On to `CNc1nc(-c2ccccc2OC)nc2ccccc12`, for which the Potency was > 20 µM (inactive).
Regarding `O=c1c(-c2ccc(F)cc2)nc2cnc(N3CCNCC3)nc2n1C1CC1`, the Potency was > 20 µM (inactive).
Consider `COc1ccc(-n2c(=O)c(-c3cccc(Cl)c3)nc3cncnc32)cc1`, for which the Potency was > 4 µM (inactive).
As for `COc1cccc(Nc2ncc3nc(-c4ccccc4)c(=O)n(Cc4cccs4)c3n2)c1`, the Potency was > 20 µM (inactive).
`COCC(=O)N1CCC2(CC1)CN(C(=O)Nc1ccccc1)C2`: the Potency was > 20 µM (inactive).
As for `O=C(c1cc(C(F)(F)F)cc(C(F)(F)F)c1)N1CCC2(CCN(Cc3nccs3)CC2)CC1`, the Potency is > 20 µM (inactive).
With `CN1CCN(c2ncc3nc(-c4cn(C)c5ccccc45)c(=O)n(CCC#N)c3n2)CC1` the figure was > 20 µM (inactive); with `COCCn1c(=O)c(-c2ccccc2)nc2cnc(Oc3ccc(OC)cc3)nc21`, > 20 µM (inactive); with `O=c1cnc2cnc(Oc3ccccc3)nc2n1C[C@H]1CCCO1`, > 20 µM (inactive).
With `Cn1c(=O)c(-c2ccccc2)nc2cnc(N3CCNCC3)nc21` the figure was > 20 µM (inactive).
Regarding `CS(=O)(=O)N1CCC2(CCN(c3ccccn3)CC2)CC1`, the Potency was > 20 µM (inactive).
On to `COc1ccccc1CNc1cc(-c2cccc(NS(C)(=O)=O)c2)ncn1`, for which the Potency was > 20 µM (inactive).
Take `O=c1c(-c2cccs2)nc2cnc(N3CCOCC3)nc2n1Cc1cccs1`: the Potency was > 4 µM (inactive).
With `Cn1cccc1C(=O)N1CCC2(CCCN(c3ncccn3)C2)CC1`, the Potency was > 20 µM (inactive).
With `COc1ccc(C(=O)N2CCC[C@@]3(CCN(Cc4ccncc4)C3)C2)cc1`, the Potency is > 20 µM (inactive).
As to `CN1CCN(c2ncnc3ccc(-c4ccc5c(c4)OCO5)cc23)CC1`, the Potency was > 20 µM (inactive).
For `Cc1cccc(CNc2cc(-c3ccc(N(C)C)cc3)ncn2)c1`, the Potency was > 20 µM (inactive).
Consider `O=C(c1ccncc1)N1CCC2(CC1)CN(c1ccccc1)C2`, for which the Potency was > 20 µM (inactive).
Turning to `COCCn1c(=O)c(C)nc2cnc(OC)nc21`, the Potency is > 20 µM (inactive).
Consider `c1ccc(-c2cccc(N3CCCC4(CCNCC4)C3)c2)cc1`, for which the Potency was > 20 µM (inactive).
`CCNc1ncc2nc(CCc3ccccc3)c(=O)n(CCC#N)c2n1`: the Potency is > 20 µM (inactive).
On to `CN(C)c1nc(-c2cccnc2)nc2ccccc12`, for which the Potency was > 20 µM (inactive).
With `CN(C)c1ccc(-c2cncnc2N(C)Cc2ccco2)cc1` the figure was > 20 µM (inactive); with `c1ccc(Nc2ncncc2-c2ccoc2)cc1`, > 20 µM (inactive).
For `c1cncc(CNc2ncnc3ccc(-c4cccnc4)cc23)c1`, the Potency was > 20 µM (inactive).
Regarding `N#CCCn1c(=O)c(-c2ccc(F)cc2)nc2cnc(OCc3ccccc3)nc21`, the Potency was > 20 µM (inactive).
For `c1cncc(CNc2cc(-c3ccoc3)ncn2)c1`, the Potency is > 20 µM (inactive).
For `Cn1cc(-c2nc3cnc(Oc4cccc(Cl)c4)nc3n(CCC#N)c2=O)c2ccccc21`, the Potency was > 20 µM (inactive).
`COc1ccc(NC(=O)N2CC3(CCNCC3)C2)cc1`: the Potency was > 20 µM (inactive).
With `CN1CCN(c2nc(-c3cccc(C#N)c3)nc3ccccc23)CC1` the figure was > 20 µM (inactive).
